Tests used:
Test in all cases: protein-binding microarray (PBM); PBM: ~300 nM protein, 6 mM HEPES pH 7.8, 80 mM KCl, 0.5 mM EDTA, 0.5 mM EGTA, 6% glycerol, 35 ng/ul poly-dIdC, 1% milk, 1 h, room temperature; Ap Aiptasia and Nv Nematostella (sea anemones) / Co Capsaspora / Aq Amphimedon (sponge) / Dm Drosophila / Hu human; RHD is the Rel homology domain; high values mean tight binding
Conditions in all cases: dsDNA, one strand shown
GST-Ap-NF-kB RHD = target: T1, GST-Ap-NF-kB RHD (Exaiptasia pallida (Aiptasia), UniProt A0A913YAJ5 2-422)
T1 sequence: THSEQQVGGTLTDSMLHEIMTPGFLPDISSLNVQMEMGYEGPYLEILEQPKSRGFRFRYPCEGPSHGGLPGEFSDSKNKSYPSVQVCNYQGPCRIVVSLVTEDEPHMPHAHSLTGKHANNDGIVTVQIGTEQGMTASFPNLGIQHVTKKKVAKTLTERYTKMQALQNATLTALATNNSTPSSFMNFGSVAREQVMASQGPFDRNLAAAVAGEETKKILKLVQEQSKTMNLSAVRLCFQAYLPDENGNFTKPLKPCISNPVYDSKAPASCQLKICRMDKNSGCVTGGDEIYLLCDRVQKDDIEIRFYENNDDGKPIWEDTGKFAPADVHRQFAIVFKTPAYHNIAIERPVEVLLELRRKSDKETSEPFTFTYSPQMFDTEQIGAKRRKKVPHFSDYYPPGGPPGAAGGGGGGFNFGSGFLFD

[1] = target: T2, GST-Nv-NF-kB (Cys allele) (Nematostella vectensis, UniProt E5G601 2-411)
T2 sequence: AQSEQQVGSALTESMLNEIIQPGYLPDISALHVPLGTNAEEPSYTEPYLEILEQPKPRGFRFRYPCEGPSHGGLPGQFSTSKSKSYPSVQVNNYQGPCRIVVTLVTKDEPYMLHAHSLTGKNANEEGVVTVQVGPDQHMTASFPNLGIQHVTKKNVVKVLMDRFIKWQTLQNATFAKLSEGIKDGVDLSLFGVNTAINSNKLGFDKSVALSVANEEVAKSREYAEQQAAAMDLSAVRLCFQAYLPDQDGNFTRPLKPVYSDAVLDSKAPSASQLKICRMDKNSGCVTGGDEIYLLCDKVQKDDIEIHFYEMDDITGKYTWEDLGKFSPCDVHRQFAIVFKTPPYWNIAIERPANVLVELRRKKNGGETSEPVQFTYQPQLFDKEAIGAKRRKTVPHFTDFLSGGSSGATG

GST-Co-NF-kB = target: T3, GST-Co-NF-kB (Capsaspora owczarzaki, UniProt F1ARL5 200-546)
T3 sequence: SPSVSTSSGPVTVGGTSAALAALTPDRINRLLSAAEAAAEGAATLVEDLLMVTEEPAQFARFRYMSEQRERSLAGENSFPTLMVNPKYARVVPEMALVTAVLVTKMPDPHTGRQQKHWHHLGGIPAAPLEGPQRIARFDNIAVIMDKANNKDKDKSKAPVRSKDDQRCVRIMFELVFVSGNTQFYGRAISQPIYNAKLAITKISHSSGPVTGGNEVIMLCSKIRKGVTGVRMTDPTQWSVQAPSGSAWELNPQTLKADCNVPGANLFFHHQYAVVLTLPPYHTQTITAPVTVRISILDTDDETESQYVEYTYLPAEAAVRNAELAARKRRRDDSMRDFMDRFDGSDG

GST-Dm-Relish = target: T4, GST-Dm-Relish (Drosophila melanogaster, UniProt Q94527 99-473)
T4 sequence: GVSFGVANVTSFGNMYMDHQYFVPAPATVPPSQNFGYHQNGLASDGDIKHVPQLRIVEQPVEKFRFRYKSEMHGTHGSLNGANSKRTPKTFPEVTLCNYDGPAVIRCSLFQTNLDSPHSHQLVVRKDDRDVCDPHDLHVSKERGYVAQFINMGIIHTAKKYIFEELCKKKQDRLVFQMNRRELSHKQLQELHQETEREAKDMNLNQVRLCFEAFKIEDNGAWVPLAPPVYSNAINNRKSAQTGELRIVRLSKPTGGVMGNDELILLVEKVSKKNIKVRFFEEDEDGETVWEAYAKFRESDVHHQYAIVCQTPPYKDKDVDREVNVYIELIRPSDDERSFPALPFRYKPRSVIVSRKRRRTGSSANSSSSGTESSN

GST-Aq-NF-kB = target: T5, GST-Aq-NF-kB (Amphimedon queenslandica, UniProt A9Y5G7 2-389)
T5 sequence: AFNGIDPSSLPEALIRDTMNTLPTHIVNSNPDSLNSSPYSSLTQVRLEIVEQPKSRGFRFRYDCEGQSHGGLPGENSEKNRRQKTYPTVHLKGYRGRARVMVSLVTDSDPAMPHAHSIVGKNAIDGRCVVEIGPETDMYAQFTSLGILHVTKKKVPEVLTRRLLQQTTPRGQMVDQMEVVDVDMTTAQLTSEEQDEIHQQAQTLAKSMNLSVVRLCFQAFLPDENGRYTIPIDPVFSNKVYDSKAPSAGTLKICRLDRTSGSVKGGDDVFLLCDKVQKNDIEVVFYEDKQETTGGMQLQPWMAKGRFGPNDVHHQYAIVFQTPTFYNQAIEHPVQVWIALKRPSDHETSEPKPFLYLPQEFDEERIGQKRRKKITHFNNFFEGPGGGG

| Sequence | binding signal (GST-Ap-NF-kB RHD) [z-score] | binding signal [1] [z-score] | binding signal (GST-Co-NF-kB) [z-score] | binding signal (GST-Dm-Relish) [z-score] | binding signal (GST-Aq-NF-kB) [z-score] |
| --- | --- | --- | --- | --- | --- |
| CCGATTAACATCAAACTTTCCCATGATGTTAATCGGGTCTTGATTCGCTTGACGCTGCTG | 3.24 | 4.83 | 4.07 | 1.39 | 5.27 |
| CCGATTAACATCAGATTCTCCCCTGATGTTAATCGGGTCTTGATTCGCTTGACGCTGCTG | 5.2 | 5.25 | 6.76 | 1.92 | 4.43 |
| CCGATTAACATCAGGGGTTTTGATGATGTTAATCGGGTCTTGATTCGCTTGACGCTGCTG | 3.81 | 3.46 | 1.34 | 5.6 | 3.25 |
| CCGATTAACATCAGGGATTTCTATGATGTTAATCGGGTCTTGATTCGCTTGACGCTGCTG | 4.28 | 4.04 | 1.22 | 5.1 | 4 |
| CCGATTAACATCAGGGAATATAATGATGTTAATCGGGTCTTGATTCGCTTGACGCTGCTG | 3.2 | 3.59 | 3.13 | 1.66 | 3.14 |
| CCGATTAACATCAAAAAGGGAAATGATGTTAATCGGGTCTTGATTCGCTTGACGCTGCTG | 2.59 | 5.91 | 1.33 | 1.31 | 4.54 |
| CCGATTAACATCACGGGGGGGACTGATGTTAATCGGGTCTTGATTCGCTTGACGCTGCTG | 5.94 | 4.86 | 7.62 | 4.51 | 5.17 |
| CCGATTAACATCAGGGGTATAACTGATGTTAATCGGGTCTTGATTCGCTTGACGCTGCTG | 1.94 | 1.77 | 3.43 | 1.06 | 2.25 |
| CCGATTAACATCAGGGGGGTACATGATGTTAATCGGGTCTTGATTCGCTTGACGCTGCTG | 5.31 | 2.52 | 5.22 | 4.13 | 3.31 |
| CCGATTAACATCAAGCAACCCCCTGATGTTAATCGGGTCTTGATTCGCTTGACGCTGCTG | 5.23 | 3.34 | 2.21 | 5.19 | 4.14 |
| CCGATTAACATCAGGGGGGACAATGATGTTAATCGGGTCTTGATTCGCTTGACGCTGCTG | 4.56 | 4.19 | 6.09 | 2.95 | 4.16 |
| CCGATTAACATCAAGGGATTTCCTGATGTTAATCGGGTCTTGATTCGCTTGACGCTGCTG | 5.46 | 5.12 | 1.32 | 7.74 | 6.44 |
| CCGATTAACATCAGAAAATCCCATGATGTTAATCGGGTCTTGATTCGCTTGACGCTGCTG | 4.49 | 4.29 | 1.54 | 7.07 | 4.36 |
| CCGATTAACATCAGTAACTCCCTTGATGTTAATCGGGTCTTGATTCGCTTGACGCTGCTG | 2.54 | 2.67 | 1.16 | 2.91 | 3.78 |
| CCGATTAACATCATCAGGGGGGATGATGTTAATCGGGTCTTGATTCGCTTGACGCTGCTG | 4.58 | 4.51 | 6.21 | 4.27 | 5.18 |
| CCGATTAACATCAGGAAATCCCATGATGTTAATCGGGTCTTGATTCGCTTGACGCTGCTG | 4.15 | 3.68 | 1.17 | 8.1 | 5.09 |
| CCGATTAACATCAGGATAATCCCTGATGTTAATCGGGTCTTGATTCGCTTGACGCTGCTG | 4.74 | 3.01 | 1.51 | 2.88 | 5.24 |
| CCGATTAACATCAAAACTTCCCATGATGTTAATCGGGTCTTGATTCGCTTGACGCTGCTG | 3.04 | 3.7 | 2.63 | 4.52 | 4.42 |

| Sequence | binding signal (GST-Ap-NF-kB RHD) [z-score] | binding signal [1] [z-score] | binding signal (GST-Co-NF-kB) [z-score] | binding signal (GST-Dm-Relish) [z-score] | binding signal (GST-Aq-NF-kB) [z-score] |
| --- | --- | --- | --- | --- | --- |
| CCGATTAACATCAGGGGAGTACATGATGTTAATCGGGTCTTGATTCGCTTGACGCTGCTG | 4.22 | 2.88 | 3.31 | 6.35 | 3.06 |
| CCGATTAACATCAGGGGAACACATGATGTTAATCGGGTCTTGATTCGCTTGACGCTGCTG | 4.8 | 5.02 | 6.41 | 4.31 | 4.1 |
| CCGATTAACATCACGGGATTTCCTGATGTTAATCGGGTCTTGATTCGCTTGACGCTGCTG | 4.81 | 4.51 | 1.37 | 7.57 | 6.62 |
| CCGATTAACATCAAGGATTCCCGTGATGTTAATCGGGTCTTGATTCGCTTGACGCTGCTG | 2.73 | 3.43 | 3.1 | 6.9 | 3.92 |
| CCGATTAACATCAAATGACCCCCTGATGTTAATCGGGTCTTGATTCGCTTGACGCTGCTG | 4.25 | 2.8 | 2.98 | 3.27 | 4.02 |
| CCGATTAACATCAAAGTACCCCCTGATGTTAATCGGGTCTTGATTCGCTTGACGCTGCTG | 6.74 | 4.38 | 6.64 | 4.39 | 4.52 |
| CCGATTAACATCATCCCCCCCCATGATGTTAATCGGGTCTTGATTCGCTTGACGCTGCTG | 6.69 | 4.12 | 7.34 | 4.5 | 5.38 |
| CCGATTAACATCACGGGAGTTCCTGATGTTAATCGGGTCTTGATTCGCTTGACGCTGCTG | 3.99 | 3.71 | 1.77 | 4.98 | 5.04 |
| CCGATTAACATCAACACCCCCCCTGATGTTAATCGGGTCTTGATTCGCTTGACGCTGCTG | 5.32 | 4.06 | 5.33 | 5.81 | 4.43 |
| CCGATTAACATCAACGCCCCCCCTGATGTTAATCGGGTCTTGATTCGCTTGACGCTGCTG | 5.09 | 4.29 | 4.15 | 4.35 | 4.73 |
| CCGATTAACATCAGGGGACGGGATGATGTTAATCGGGTCTTGATTCGCTTGACGCTGCTG | 4.78 | 3.92 | 2.14 | 1.43 | 3.92 |
| CCGATTAACATCAAGGAAACCCCTGATGTTAATCGGGTCTTGATTCGCTTGACGCTGCTG | 6.7 | 4.95 | 2.91 | 7.36 | 6.19 |
| CCGATTAACATCAGGGAAACCACTGATGTTAATCGGGTCTTGATTCGCTTGACGCTGCTG | 3.4 | 4.47 | 3.12 | 8.4 | 6.48 |
| CCGATTAACATCAGAAATCCCGCTGATGTTAATCGGGTCTTGATTCGCTTGACGCTGCTG | 3.54 | 2.85 | 1.57 | 4.94 | 3.08 |
| CCGATTAACATCACGGGTTTCCCTGATGTTAATCGGGTCTTGATTCGCTTGACGCTGCTG | 3.92 | 4.58 | 4.46 | 7.38 | 5.5 |
| CCGATTAACATCAGGGAATGACCTGATGTTAATCGGGTCTTGATTCGCTTGACGCTGCTG | 2.15 | 3.16 | 1.03 | 3.4 | 5.79 |
| CCGATTAACATCAGGGAATGTACTGATGTTAATCGGGTCTTGATTCGCTTGACGCTGCTG | 2.21 | 3.28 | 2.29 | 7.08 | 4.86 |

— PMC5700166
